Laboratory results as given in the supplement of paper PMC10382584, “Macrocyclization of linear molecules by deep learning to facilitate macrocyclic drug candidates discovery” (Nature Communications, 2023).

compound: Cc1cnc(Nc2ccc(OCCN3CCCC3)cc2)nc1Nc1cccc(S(=O)(=O)NC(C)(C)C)c1 [Fedratinib]; experiment: percent of DMSO control binding (KINOMEscan); higher = weaker binding / less inhibition; extreme values may be limits of the assay; conditions: concentration: 100 nM

Sequence of UniProt P27037 (P27037 whole entry): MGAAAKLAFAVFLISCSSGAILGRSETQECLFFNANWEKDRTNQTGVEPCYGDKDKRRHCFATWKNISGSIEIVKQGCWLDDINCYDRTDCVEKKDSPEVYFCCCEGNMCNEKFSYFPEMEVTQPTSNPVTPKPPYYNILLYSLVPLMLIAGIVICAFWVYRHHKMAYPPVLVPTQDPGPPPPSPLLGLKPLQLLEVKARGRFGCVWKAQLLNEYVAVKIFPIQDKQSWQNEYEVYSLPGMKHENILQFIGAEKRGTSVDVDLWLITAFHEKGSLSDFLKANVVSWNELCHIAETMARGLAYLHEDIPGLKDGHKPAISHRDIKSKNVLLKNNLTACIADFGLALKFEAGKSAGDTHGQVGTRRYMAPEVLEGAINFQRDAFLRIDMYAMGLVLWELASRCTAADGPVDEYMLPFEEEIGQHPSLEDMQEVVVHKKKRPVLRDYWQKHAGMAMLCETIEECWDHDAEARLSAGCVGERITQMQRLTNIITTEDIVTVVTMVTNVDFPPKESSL
Sequence of UniProt Q15418 (Q15418 whole entry, looked up): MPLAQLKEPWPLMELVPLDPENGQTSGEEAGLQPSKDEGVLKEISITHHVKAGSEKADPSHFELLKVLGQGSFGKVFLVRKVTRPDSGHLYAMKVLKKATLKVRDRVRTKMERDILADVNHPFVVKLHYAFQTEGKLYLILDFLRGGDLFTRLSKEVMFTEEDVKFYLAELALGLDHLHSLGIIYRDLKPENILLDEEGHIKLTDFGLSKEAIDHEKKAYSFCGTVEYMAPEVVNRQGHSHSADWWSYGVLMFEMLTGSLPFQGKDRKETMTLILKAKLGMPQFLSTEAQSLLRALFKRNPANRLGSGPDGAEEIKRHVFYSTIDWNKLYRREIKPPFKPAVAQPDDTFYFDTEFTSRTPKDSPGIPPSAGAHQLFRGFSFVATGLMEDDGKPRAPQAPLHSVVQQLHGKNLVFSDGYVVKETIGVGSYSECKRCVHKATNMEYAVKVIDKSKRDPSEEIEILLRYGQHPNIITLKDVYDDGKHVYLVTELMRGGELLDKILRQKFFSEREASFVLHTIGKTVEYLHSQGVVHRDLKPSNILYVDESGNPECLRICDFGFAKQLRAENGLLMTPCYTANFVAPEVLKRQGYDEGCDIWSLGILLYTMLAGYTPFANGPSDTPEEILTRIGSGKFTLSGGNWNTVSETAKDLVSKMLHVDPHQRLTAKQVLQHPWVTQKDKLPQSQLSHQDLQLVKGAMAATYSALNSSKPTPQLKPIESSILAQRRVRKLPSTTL
Sequence of UniProt P11802 (P11802 whole entry, looked up): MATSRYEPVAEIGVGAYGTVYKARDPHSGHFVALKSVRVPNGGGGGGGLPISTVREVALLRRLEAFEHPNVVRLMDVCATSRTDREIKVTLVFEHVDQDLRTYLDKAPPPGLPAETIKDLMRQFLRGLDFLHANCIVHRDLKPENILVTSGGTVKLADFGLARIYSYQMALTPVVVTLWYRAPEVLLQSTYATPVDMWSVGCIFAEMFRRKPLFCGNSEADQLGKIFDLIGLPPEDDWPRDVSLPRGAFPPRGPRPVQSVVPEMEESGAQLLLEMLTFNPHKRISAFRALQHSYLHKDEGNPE
Sequence of UniProt P08631 (P08631 whole entry, looked up): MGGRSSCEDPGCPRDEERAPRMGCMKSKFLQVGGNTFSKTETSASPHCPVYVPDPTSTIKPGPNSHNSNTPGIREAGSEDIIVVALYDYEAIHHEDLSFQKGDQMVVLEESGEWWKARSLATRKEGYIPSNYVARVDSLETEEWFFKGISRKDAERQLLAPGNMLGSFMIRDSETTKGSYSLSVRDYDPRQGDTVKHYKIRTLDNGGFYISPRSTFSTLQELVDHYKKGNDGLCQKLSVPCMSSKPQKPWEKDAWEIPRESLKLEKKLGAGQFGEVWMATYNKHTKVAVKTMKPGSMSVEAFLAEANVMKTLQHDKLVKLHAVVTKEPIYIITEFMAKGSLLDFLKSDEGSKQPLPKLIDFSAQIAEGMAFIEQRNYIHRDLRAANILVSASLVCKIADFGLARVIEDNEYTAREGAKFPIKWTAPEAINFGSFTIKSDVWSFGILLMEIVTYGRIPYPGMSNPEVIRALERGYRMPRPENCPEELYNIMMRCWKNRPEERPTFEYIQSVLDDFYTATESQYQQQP
Sequence of UniProt Q02779 (Q02779 whole entry, looked up): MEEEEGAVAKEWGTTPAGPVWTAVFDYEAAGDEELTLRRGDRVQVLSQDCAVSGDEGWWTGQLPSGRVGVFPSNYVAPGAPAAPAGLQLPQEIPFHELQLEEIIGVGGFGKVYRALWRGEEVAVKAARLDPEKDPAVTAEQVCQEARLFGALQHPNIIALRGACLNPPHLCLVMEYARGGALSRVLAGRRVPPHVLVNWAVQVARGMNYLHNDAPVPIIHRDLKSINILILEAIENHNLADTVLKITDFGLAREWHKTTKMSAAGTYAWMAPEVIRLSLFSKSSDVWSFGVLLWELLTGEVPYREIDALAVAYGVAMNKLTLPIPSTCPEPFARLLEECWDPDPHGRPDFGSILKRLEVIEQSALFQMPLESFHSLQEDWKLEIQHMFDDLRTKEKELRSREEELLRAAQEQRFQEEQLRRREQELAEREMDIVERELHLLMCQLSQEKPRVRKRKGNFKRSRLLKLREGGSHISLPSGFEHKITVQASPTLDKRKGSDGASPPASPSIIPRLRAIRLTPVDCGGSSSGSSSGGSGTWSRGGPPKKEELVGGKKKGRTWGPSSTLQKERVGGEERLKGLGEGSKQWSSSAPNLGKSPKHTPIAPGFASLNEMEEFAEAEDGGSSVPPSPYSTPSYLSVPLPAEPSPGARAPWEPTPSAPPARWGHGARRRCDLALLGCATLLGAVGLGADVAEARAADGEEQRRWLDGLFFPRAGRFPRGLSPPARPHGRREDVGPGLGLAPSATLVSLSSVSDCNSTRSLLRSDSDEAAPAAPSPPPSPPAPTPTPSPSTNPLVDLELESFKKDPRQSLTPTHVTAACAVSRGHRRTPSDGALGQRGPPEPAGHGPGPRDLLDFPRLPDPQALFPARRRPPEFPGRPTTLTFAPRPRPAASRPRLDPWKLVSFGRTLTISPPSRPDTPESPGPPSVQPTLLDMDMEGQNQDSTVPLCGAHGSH
Sequence of UniProt O95747 (O95747 whole entry, looked up): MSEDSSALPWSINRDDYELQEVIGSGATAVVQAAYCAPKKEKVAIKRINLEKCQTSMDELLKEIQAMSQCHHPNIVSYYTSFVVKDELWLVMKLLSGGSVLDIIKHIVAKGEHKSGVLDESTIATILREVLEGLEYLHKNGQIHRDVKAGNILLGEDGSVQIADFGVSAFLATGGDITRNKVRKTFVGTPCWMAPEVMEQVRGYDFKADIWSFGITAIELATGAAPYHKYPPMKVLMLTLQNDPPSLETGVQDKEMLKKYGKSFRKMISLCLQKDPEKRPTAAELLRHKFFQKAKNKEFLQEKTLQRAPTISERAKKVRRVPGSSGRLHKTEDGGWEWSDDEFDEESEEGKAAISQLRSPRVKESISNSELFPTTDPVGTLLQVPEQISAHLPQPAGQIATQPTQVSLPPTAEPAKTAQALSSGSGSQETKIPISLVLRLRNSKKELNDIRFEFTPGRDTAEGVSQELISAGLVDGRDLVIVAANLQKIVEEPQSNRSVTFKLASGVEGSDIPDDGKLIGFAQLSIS
Sequence of UniProt P21709 (P21709 whole entry): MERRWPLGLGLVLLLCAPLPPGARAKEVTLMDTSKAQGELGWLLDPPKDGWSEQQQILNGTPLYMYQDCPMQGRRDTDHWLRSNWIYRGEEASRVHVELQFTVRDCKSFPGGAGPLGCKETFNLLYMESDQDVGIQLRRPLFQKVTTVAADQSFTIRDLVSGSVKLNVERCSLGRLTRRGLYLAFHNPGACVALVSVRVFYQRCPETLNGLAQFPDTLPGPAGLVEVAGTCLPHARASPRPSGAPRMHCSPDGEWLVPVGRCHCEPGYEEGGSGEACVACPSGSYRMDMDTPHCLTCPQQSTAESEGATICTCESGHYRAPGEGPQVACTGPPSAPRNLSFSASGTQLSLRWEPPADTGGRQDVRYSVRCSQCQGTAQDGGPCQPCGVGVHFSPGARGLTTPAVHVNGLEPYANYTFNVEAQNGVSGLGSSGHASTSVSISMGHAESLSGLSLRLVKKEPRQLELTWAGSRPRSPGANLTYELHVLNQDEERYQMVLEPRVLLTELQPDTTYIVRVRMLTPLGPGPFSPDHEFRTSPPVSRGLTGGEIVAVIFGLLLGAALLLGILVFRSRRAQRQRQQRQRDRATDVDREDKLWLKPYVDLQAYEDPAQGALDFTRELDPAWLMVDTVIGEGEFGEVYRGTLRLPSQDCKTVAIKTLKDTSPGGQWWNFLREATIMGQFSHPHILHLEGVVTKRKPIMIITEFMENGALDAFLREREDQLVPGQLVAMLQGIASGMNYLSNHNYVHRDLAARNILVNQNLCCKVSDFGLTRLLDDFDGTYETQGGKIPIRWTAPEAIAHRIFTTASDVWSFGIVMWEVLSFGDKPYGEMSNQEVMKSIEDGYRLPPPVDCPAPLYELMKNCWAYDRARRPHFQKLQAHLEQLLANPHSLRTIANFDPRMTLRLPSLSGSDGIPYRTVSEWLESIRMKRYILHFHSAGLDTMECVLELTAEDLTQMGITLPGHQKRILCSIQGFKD
Sequence of UniProt Q6P2M8 (Q6P2M8 whole entry): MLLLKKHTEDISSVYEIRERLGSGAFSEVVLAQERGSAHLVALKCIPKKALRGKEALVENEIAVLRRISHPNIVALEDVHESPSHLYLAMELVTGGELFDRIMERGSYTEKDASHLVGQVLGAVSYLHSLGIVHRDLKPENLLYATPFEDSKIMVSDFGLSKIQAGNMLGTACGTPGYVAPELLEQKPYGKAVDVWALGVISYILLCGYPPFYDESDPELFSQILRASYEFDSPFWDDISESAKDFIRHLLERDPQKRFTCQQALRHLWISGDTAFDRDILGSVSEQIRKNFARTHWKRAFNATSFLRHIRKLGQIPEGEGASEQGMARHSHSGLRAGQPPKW

In order of rising “percent of DMSO control binding” value:
1. PIP5K1A (UniProt Q99755)  17%
2. EPHA1 (UniProt P21709)  60%
3. PKNB(M.tuberculosis)  61%
4. GCN2(Kin.Dom.2,S808G)  61%
5. VRK2 (UniProt Q86Y07)  63%
6. MEK2 (UniProt P36507)  66%
7. CAMK1B (UniProt Q6P2M8)  66%
8. ALK(L1196M) (UniProt Q9UM73)  67%
9. RSK4(Kin.Dom.1-N-terminal)  70%
10. ERBB2 (UniProt P04626)  73%
11. CTK (UniProt P42679)  74%
12. LRRK2(G2019S) (UniProt Q5S007)  76%
13. MAP3K4 (UniProt Q9Y6R4)  77%
14. MLK2 (UniProt Q02779)  78%
15. JAK1(JH2domain-pseudokinase) (UniProt P23458)  80%
16. MTOR (UniProt P42345)  87%
17. BTK (UniProt Q06187)  87%
18. ROS1 (UniProt P08922)  88%
19. RSK1(Kin.Dom.1-N-terminal) (UniProt Q15418)  89%
20. CDK4-cyclinD3 (UniProt P11802)  90%
21. CDKL5 (UniProt O76039)  91%
22. OSR1 (UniProt O95747)  91%
23. NEK5 (UniProt Q6P3R8)  94%
24. MET(M1250T) (UniProt P08581)  94%
25. PIK4CB (UniProt Q9UBF8)  97%
26. CDK9 (UniProt P50750)  97%
27. CDKL2 (UniProt Q92772)  100%
28. HCK (UniProt P08631)  100%
29. ERBB4 (UniProt Q15303)  100%
30. PIP5K1C (UniProt O60331)  100%
31. CAMKK2 (UniProt Q96RR4)  100%
32. AMPK-alpha1 (UniProt Q13131)  100%
33. EGFR(G719C) (UniProt P00533)  100%
34. PFPK5(P.falciparum)  100%
35. ACVR2A (UniProt P27037)  100%
36. PIK3CG (UniProt P48736)  100%
37. PRKG1 (UniProt Q13976)  100%
